Results published in PubChem BioAssay AID1981 (Southern Research Specialized Biocontainment Screening …, 2009).
Among all 2,200 compounds or so, about 480 (22%) were called active. The list is a sample of the results. Measured potencies and affinities stand elsewhere. Values without a mark were called inactive. No rule for the calls is given here.

Experiment: S. Typhimurium GFP fluorescence modified counterscreen for PhoP regulon inhibitor project dose response (AID 1981);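 also: 0% = induced DMSO wells and 100% = uninduced wells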
Details: 4 h; series mostly up to 150 µM; inhibition: at the top concentration

Structure (SMILES)	inhibition
O=c1[nH]c(NNC(=S)NCc2ccccc2)nc2c1C1(CCCCC1)Cc1ccccc1-2	0.42%
CN(C(=O)c1cccc(C#N)c1)c1nnc(-c2cnccn2)s1	-4.29%
COc1ccc(-c2ccccc2)cc1NCc1ccccc1C	-12.8%
CC(=O)Nc1cccc(-c2csc(Nc3cccc(C)n3)n2)c1	-15.6%
CCOC(=O)C1=C(C)NC(=O)NC1c1ccsc1 (stereo unspecified)	1.33%
CCOC(=O)C(NC(=O)c1cccc(Cl)c1)(OCc1ccccc1)C(F)(F)F (stereo unspecified)	0.14%
Cc1ccc(C(=O)N2CC3(C(C)C)CN(C(=O)c4ccc(C)cc4)CC(C(C)C)(C2)C3=O)cc1	-13.8%
Cc1ccc(-n2c(C)cc(/C=N/NC(N)=S)c2C)cc1	14.2%
O=C(N/N=C/c1ccco1)c1cccc(S(=O)(=O)Nc2ccccc2Cl)c1	4.33%
CCn1c2ccccc2c2cc(/C=N/NC(=O)c3ccccc3)ccc21	20.8%
CCN(CC)S(=O)(=O)c1cccc(C(=O)NC(Cc2c[nH]c3ccccc23)c2nnc3n2CCC3)c1 (stereo unspecified)	-22%
O=C(/C=C\c1ccco1)Nc1nc(-c2ccccc2)cs1	1.32%
COc1cccc(OC)c1C(=O)NC(=S)Nc1cc(-c2nc3ccccc3[nH]2)ccc1Cl	-22.6%
Cc1[nH]c2ccccc2c1/C=N/Nc1ccc(F)cc1F	13.6%
N#Cc1nc(-c2cccs2)oc1NCCCN1CCOCC1	9.92%
c1ccc(Nc2cc(Nc3ccccc3)[nH]n2)cc1	-0.38%
Oc1c(Br)cc(Br)cc1C=NCc1ccccc1	16.4%
Cc1ccc(-n2sc3ccccc3c2=O)cc1S(=O)(=O)N1CCCCC1	32.3%
Cc1ccc(C)c(-c2nc3ccc(N)cc3[nH]2)c1	15.5%

Structure (SMILES)	inhibition
c1ccc(CCNc2nc3ccccc3s2)cc1	-7.07%
CC(=O)Nc1ccc(C(=O)N2CCN(C(=O)c3ccco3)CC2)cc1	0.79%
Cc1cccnc1N(C(=O)Nc1ccccc1)C1=NCC(C)(C)S1	2.03%
CN1C(=O)/C(=C/c2cccn2-c2ccc3ccccc3c2)C(=O)NC1=S	-0.34%
CCOc1cc(/C=C2/NC(=O)N(CC(=O)Nc3cccc(C)c3)C2=O)ccc1OC	-16.1%
COc1ccc(C(C)C)cc1S(=O)(=O)Nc1ccc(Cl)cn1	-22.6%
Cc1ccc2[nH]c3c(=O)n(CCc4cnc[nH]4)cnc3c2c1	4.47%
c1ccc(-n2cnc3cc(NCc4ccncc4)ccc32)cc1	0.09%
Cc1[nH]c2ccccc2c1C1=CCNCC1	3.1%
CCOC(=O)C1CCCN(C(=O)c2sc3nc(C)nc(N4CCOCC4)c3c2C)C1 (stereo unspecified)	-11.8%
Cc1cc(C(=O)COC(=O)CNC(=O)c2ccco2)c(C)n1Cc1ccco1	-20%
CN(C)c1ccc(/C=N/c2cc(-c3ccccc3)nn2-c2ccccc2)cc1	-16.3%
Cc1ccc(N2C(=O)CC(n3ccnc3)C2=O)cc1C (stereo unspecified)	3.87%
Cc1cc(NC(=O)c2cnn3cccnc23)no1	5.39%
COc1ccc(-c2cc(C(=O)Nc3cc(C)n(Cc4ccc(Cl)cc4)n3)no2)cc1OC	3.32%
O=C(NCCSCc1ccccc1)c1ccc(F)cc1	-11.2%
COC(=O)CN1C(c2ccc(OC)cc2)=Nc2ccc(Cl)cc2C1c1ccccc1 (stereo unspecified)	-9.48%
Cc1ccc(-c2cc(C(=O)Nc3nccs3)c3ccccc3n2)o1	37.3%
Nc1nc(N2CCN(C/C=C/c3ccccc3)CC2)nc2ccccc12	-3.63%

Structure (SMILES)	inhibition
O=C(O)CCC(=O)NCC1OCCc2ccccc21 (stereo unspecified)	3.15%
Cc1cc(/C=N\NC(=O)c2cccs2)c(C)n1-c1ccc2ncccc2c1	19.8%
Cc1nc2ccccn2c1C(=O)N/N=C/c1ccccc1[N+](=O)[O-]	-3.37%
COC(=O)c1cn(C(=O)c2cccs2)c2ccccc12	-2.01%
COc1c(/C=N/Nc2nc(N3CCCCC3)nc(N3CCCCC3)n2)cccc1[N+](=O)[O-]	-6.83%
CCOC(=O)C(NC(=O)CC)(Nc1ccc(C(O)(C(=O)OCC)C(F)(F)F)cc1C)C(F)(F)F (stereo unspecified)	-14.8%
CN(C(=O)c1ccc2c(c1)OCO2)C1(C(=O)NC2CCCCC2)CCCCC1	-4.9%
O=C(CSc1nnc(Cc2ccccc2)o1)NCCc1ccccc1	-16.5%
Cc1ccc(CNc2oc(-c3cccs3)nc2C#N)cc1	-4.93%
COc1cccc2[nH]c3c(N4CCC(C)CC4)ncnc3c12	-13.9%
NCCCC[C@H]1CN=C(N)N1CCC12CC3CC(CC(C3)C1)C2	18.9%
COCC(=O)N=Nc1c(O)[nH]c2ccccc12	-15.3%
C(=N\N1CCN(C2c3ccccc3-c3ccccc32)CC1)/c1cccs1	1.11%
Cc1ccc(C(=O)Oc2ccc(C(=O)COC(=O)c3cnccn3)cc2)cc1	-14%
O=[N+]([O-])c1ccc(CNC2CCCc3ccccc32)cc1 (stereo unspecified)	20.9%
COc1cc(C2Nc3cccc4cccc(c34)N2)cc(OC)c1O	-22.2%
CCOC(=O)CCCc1c[nH]c2ccccc12	-4.56%
COc1ccc(-n2c(C)cc(C(=O)Cn3nc(C(=O)O)c4ccccc4c3=O)c2C)cc1	-19.3%
